Assay [1] can be described thus: qHTS assay to identify small molecule antagonists of the thyroid receptor (TR) signaling pathway (AID 743065). Further: nearly all actives have a fitted effect of over 55% in size. Further: potency means the concentration at half of the fitted maximal effect. In a few lines: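 GH3.TRE-Luc rat pituitary cells carrying two TR response elements driving luciferase were plated for 4 h, given compound plus 1 nM T3 (final), and incubated 23.5 h at 37 C. ONE-Glo luminescence measured reporter inhibition; CellTiter-Fluor fluorescence tracked cytotoxicity.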
Background: Quantitative high-throughput screening tests each substance at several concentrations.

For assay [2], the system named is thyroid hormone receptor (rat, GH3 cells). In words: qHTS assay to identify small molecule agonists of the thyroid receptor (TR) signaling pathway (AID 743066; calls by dose curve).
Assay [3] addresses Estrogen receptor (Homo sapiens) (UniProt P03372). The assay can be described thus: qHTS assay to identify small molecule antagonists of the estrogen receptor alpha (ER-alpha) signaling pathway (AID 743069; active means well fitted curve in the direction sought with a large enough effect in the signal ratio in the repeat runs, not every such curve was filed as active; inconclusive means weak or mixed curves, or effect the other way; inactive means no such curve, though single readings can be large or run the other way; the % refers to the signal ratio; further: potency means the concentration at half of the fitted maximal effect). In a few lines:
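Estradiol-stimulated ER-alpha-UAS-bla HEK293 cells, 18 hr compound exposure at 37C. LiveBLAzer B/G substrate, 2 hr RT, fluorescence read.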

Assay [4] is described as follows: qHTS assay to identify small molecule antagonists of the estrogen receptor alpha (ER-alpha) signaling pathway - cell viability counter screen (AID 743074; calls by dose curve;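 further: HEK293 cells carrying ER-alpha-UAS-bla reporter stimulated with 17beta-estradiol; nearly all actives have a fitted effect of over 45% in size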; further: potency means the concentration at half of the fitted maximal effect).
In assay [5] the target is Estrogen receptor (Homo sapiens) (UniProt P03372). The assay can be described thus: qHTS assay to identify small molecule agonists of the estrogen receptor alpha (ER-alpha) signaling pathway (AID 743075; calls by dose curve;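 further: HEK293 GripTite cells with ER-alpha and UAS-driven beta-lactamase reporter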; further: potency means the concentration at half of the fitted maximal effect).
Chain of Estrogen receptor (Homo sapiens) (P03372 whole entry, looked up): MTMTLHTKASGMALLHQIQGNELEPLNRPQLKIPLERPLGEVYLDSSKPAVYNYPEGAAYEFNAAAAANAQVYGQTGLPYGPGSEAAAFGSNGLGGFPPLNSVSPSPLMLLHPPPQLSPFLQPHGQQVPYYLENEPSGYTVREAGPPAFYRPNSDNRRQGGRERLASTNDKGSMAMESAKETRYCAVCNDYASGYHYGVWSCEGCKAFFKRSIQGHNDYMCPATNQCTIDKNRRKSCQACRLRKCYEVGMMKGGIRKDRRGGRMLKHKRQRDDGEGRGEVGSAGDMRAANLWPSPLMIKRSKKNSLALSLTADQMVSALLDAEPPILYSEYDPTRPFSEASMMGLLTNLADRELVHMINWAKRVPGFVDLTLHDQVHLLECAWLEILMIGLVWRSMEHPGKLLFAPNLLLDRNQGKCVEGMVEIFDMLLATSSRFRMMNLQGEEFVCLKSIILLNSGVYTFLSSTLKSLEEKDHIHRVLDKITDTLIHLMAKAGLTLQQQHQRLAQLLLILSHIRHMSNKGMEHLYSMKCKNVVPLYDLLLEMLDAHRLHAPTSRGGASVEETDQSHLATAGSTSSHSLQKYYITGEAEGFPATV
Assay [6] has the same target. In words: qHTS assay to identify small molecule agonists of the estrogen receptor alpha (ER-alpha) signaling pathway using the BG1 cell line (AID 743079). Further: nearly all actives have a fitted effect of over 20% in size. Further: potency means the concentration at half of the fitted maximal effect. Particulars: BG1Luc4E2 cells, ERE-luciferase agonist, 22 h; activation: at 70.3 µM (top of the series).
Assay [7] is described as follows: qHTS assay to identify small molecule antagonists of the estrogen receptor alpha (ER-alpha) signaling pathway using the BG1 cell line (AID 743080; calls by dose curve;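 further: BG1 cells stimulated with 17beta-estradiol alongside compound; nearly all actives have a fitted effect of over 25% in size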; further: potency means the concentration at half of the fitted maximal effect). The conditions noted are these: BG1Luc4E2 ERE-luciferase antagonist mode, luminescence; activity change, negative = inhibition: at 70.3 µM (top of the series). The method, boiled down: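 Luciferase inhibition measured with ONE-Glo after 30 min at RT in BG1Luc4E2 cells given test compounds and 17beta-estradiol for 21.5 h at 37 C; CellTiter-Fluor viability read in the same wells beforehand.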

A short description of assay [8]: qHTS assay to identify small molecule antagonists of the estrogen receptor alpha (ER-alpha) signaling pathway using the BG1 cell line - cell viability counter screen (AID 743081).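 Further: compound given together with 17beta-estradiol as the ER stimulus; nearly all actives have a fitted effect of over 45% in size.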 Further: potency means the concentration at half of the fitted maximal effect.
The target in a further assay is Aromatase (Homo sapiens) (UniProt P11511). The assay can be described thus: qHTS assay to identify aromatase inhibitors (AID 743083). Further: nearly all actives have a fitted effect of over 55% in size. Further: potency means the concentration at half of the fitted maximal effect.
Chain of Aromatase (Homo sapiens) (P11511 whole entry, looked up): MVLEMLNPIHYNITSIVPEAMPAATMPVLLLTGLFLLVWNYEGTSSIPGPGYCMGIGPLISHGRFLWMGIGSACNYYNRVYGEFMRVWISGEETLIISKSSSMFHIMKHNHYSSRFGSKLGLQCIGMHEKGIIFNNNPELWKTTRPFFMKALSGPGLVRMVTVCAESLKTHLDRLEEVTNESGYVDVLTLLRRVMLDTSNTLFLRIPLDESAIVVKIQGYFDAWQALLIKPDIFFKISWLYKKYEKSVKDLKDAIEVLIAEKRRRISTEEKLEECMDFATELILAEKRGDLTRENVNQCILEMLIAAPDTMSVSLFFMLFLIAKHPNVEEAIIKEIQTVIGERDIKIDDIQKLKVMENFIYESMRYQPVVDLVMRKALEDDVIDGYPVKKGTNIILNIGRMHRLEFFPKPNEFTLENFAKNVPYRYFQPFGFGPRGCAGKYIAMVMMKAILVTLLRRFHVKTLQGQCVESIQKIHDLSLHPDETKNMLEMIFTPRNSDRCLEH
A short description of assay [9]: qHTS assay to identify aromatase inhibitors - cell viability counter screen (AID 743084).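 Further: cells stimulated with testosterone during compound exposure; nearly all actives have a fitted effect of over 55% in size.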 Further: potency means the concentration at half of the fitted maximal effect.
The target in assay [10] is Aryl hydrocarbon receptor (Homo sapiens) (UniProt P35869). In words: qHTS assay to identify small molecule that activate the aryl hydrocarbon receptor (AhR) signaling pathway (AID 743085). Further: nearly all actives have a fitted effect of over 15% in size. Further: potency means the concentration at half of the fitted maximal effect.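 On activation: HG2L7.5c1 human HepG2 liver cells with stably integrated DRE-driven firefly reporter.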 In a few lines:
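24 h compound exposure, 37C, HepG2-derived HG2L7.5c1 cells with DRE-responsive luciferase. Readouts: fluorescence viability, then luminescence at room temperature after 30 min.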

The target in assay [11] is Peroxisome proliferator-activated receptor gamma (Homo sapiens) (UniProt P37231). In words: qHTS assay to identify small molecule agonists of the peroxisome proliferator-activated receptor gamma (PPARg) signaling pathway (AID 743094; active means well fitted activation curve with a large enough effect in the signal ratio in the repeat runs, not every such curve was filed as active; inconclusive means weak or mixed curves, or effect the other way; inactive means no such curve, though single readings can be large or run the other way; the % refers to the signal ratio). In a few lines: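 Beta-lactamase FRET fluorescence was the read-out after a 1 h room-temperature substrate step, following 17 h compound treatment at 37C of HEK293H cells expressing a UAS-driven bla reporter responsive to PPARg.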
Chain of Peroxisome proliferator-activated receptor gamma (Homo sapiens) (P37231 whole entry, looked up): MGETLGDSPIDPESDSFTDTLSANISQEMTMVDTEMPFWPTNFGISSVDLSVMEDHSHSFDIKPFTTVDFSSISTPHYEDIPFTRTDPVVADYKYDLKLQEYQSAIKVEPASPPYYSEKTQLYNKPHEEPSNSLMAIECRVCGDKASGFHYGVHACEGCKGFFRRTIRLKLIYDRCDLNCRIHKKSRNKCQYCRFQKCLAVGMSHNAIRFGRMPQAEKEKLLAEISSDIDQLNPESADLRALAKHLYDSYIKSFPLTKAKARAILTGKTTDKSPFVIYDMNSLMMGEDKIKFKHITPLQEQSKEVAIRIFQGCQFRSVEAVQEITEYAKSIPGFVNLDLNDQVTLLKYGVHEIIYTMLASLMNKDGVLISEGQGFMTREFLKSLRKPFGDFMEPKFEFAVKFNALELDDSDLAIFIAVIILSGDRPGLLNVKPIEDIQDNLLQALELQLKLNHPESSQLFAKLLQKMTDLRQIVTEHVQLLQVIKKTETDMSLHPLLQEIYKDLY

The target is the same in assay [12]. In words: qHTS assay to identify small molecule antagonists of the peroxisome proliferator-activated receptor gamma (PPARg) signaling pathway (AID 743191; calls by dose curve; further: nearly all actives have a fitted effect of over 30% in size; further: potency means the concentration at half of the fitted maximal effect). The method, boiled down: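 GeneBLAzer PPARg UAS-bla HEK293H cells carrying a UAS-driven beta-lactamase reporter were plated at 3000 cells/well, preincubated 5 h at 37C, then given compound for 17 h at 37C; LiveBLAzer B/G FRET substrate was read after 1 h at room temperature.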

A short description of assay [13]: qHTS assay to identify small molecule antagonists of the peroxisome proliferator-activated receptor gamma (PPARg) signaling pathway - cell viability counter screen (AID 743194). Further: nearly all actives have a fitted effect of over 55% in size. Further: potency means the concentration at half of the fitted maximal effect. The method, boiled down: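 PPARg-UAS-bla HEK293H cells were plated, rested 5 h at 37 C, then treated with compounds plus rosiglitazone (50 nM final) for 17 h at 37 C; viability was then read by CellTiter-Glo luminescence after 30 min at room temperature.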

Assay [14] in a line: qHTS assay for small molecule agonists of the antioxidant response element (ARE) signaling pathway (AID 743202; active means well fitted activation curve with a large enough effect in the signal ratio in the repeat runs, not every such curve was filed as active; inconclusive means weak or mixed curves, or effect the other way; inactive means no such curve, though single readings can be large or run the other way; the % refers to the signal ratio). In a few lines:
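Compounds delivered in DMSO to ARE-bla HepG2 cells (2,000 cells/well, pre-incubated 5 h) and left 16 h at 37 C. LiveBLAzer B/G FRET substrate then added for 2 h at RT before fluorescence reading.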

A short description of assay [15]: qHTS assay for small molecule agonists of the antioxidant response element (ARE) signaling pathway - cell viability counter screen (AID 743203; calls by dose curve; further: nearly all actives have a fitted effect of over 55% in size; further: potency means the concentration at half of the fitted maximal effect). In a few lines:
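HepG2 cells carrying ARE-driven beta-lactamase; 2,000 cells/well; 5 hrs plating; compound pinned from DMSO; 16 hrs 37C/5% CO2; CellTiter-Glo added; 30 min RT; luminescence.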

Assay [16] can be described thus: qHTS assay for small molecule activators of the heat shock response signaling pathway - cell viability counter screen (AID 743209). Further: nearly all actives have a fitted effect of over 50% in size. Further: potency means the concentration at half of the fitted maximal effect. The method, boiled down: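 Luminescence from CellTiter-Glo, added after the beta-lactamase FRET read, gave the viability signal. Cells were HSE-bla HeLa treated with DMSO-dissolved compounds for 5 h at 37 C following overnight plating.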

Assay [17] can be described thus: qHTS assay to identify small molecule antagonists of the thyroid receptor (TR) signaling pathway - cell viability counter screen (AID 743064). Further: nearly all actives have a fitted effect of over 50% in size. Further: potency means the concentration at half of the fitted maximal effect. The method, boiled down:
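Compounds were tested on GH3.TRE-Luc cells in the presence of T3 at 1 nM final. Following 23.5 h at 37 °C, cell viability was quantified by CellTiter-Fluor.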

A short description of assay [18]: qHTS assay to identify small molecule that activate the aryl hydrocarbon receptor (AhR) signaling pathway - cell viability counter screen (AID 743086). Further: nearly all actives have a fitted effect of over 45% in size. Further: potency means the concentration at half of the fitted maximal effect. In a few lines:
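HepG2-AhR-luc (HG2L7.5c1) cells, 4000/well, were preincubated 5 h at 37C, exposed to compound in qHTS format for 24 hr at 37C, then given CellTiter-Fluor for 30 min; viability was read as fluorescence in the reporter wells.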

Assay [19] is described as follows: qHTS assay for small molecule activators of the heat shock response signaling pathway (AID 743210; active means well fitted activation curve with a large enough effect in the signal ratio in the repeat runs, with a control signal flat, not every such curve was filed as active; inconclusive means weak or mixed curves; the % refers to the signal ratio;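 further: HeLa cells with beta-lactamase reporter driven by heat shock elements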). The method, boiled down: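 Reporter gene assay: HeLa cells stably bearing an HSE-bla construct, compound treatment 5 h at 37 C, LiveBLAzer substrate 2.5 h at RT, fluorescence intensity.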

The source made the active and inactive calls. Unless noted, the call rests on the fitted dose curve; in most records, active means well fitted curve in the direction sought with a large enough effect in the repeat runs; inconclusive means weak or mixed curves; inactive means no such curve, though single readings can be large; an effect the other way counts as inactive or inconclusive.

Chain of Aryl hydrocarbon receptor (Homo sapiens) (P35869 whole entry, looked up): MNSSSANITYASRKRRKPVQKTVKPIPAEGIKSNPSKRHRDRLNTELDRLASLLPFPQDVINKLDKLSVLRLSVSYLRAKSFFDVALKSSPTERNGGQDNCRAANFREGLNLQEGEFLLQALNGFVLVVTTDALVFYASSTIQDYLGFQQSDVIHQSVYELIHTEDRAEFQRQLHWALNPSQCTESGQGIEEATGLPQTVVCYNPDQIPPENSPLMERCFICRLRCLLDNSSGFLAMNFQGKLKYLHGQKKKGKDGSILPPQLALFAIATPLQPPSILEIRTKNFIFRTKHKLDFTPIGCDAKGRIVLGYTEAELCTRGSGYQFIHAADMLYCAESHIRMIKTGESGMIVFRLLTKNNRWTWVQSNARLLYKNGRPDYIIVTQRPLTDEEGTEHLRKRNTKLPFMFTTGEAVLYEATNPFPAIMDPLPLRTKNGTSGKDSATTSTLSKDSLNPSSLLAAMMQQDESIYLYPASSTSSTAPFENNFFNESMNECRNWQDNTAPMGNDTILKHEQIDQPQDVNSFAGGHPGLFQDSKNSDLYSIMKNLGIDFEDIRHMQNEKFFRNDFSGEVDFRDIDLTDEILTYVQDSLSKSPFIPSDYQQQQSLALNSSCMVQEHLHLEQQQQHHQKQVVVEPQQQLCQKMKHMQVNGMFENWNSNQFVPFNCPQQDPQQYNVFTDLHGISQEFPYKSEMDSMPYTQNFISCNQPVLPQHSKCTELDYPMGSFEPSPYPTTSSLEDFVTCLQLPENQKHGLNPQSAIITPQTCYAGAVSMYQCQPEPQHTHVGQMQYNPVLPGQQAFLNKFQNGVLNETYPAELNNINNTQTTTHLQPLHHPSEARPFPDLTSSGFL

For the molecule `O=C(O)Cc1ccc(OCCNC[C@H](O)c2ccccc2)cc1`, the Potency entry in [1], in assay [2], in assay [3], in assay [4], in [5] and in [6] was “inactive” each time. Also, the Potency result (in assay [7]; in assay [8]; with Aromatase (Homo sapiens); in assay [9]; in assay [10]; in assay [11]) was “inactive” throughout. In addition, the Potency entry in [12], in [13], in assay [14], in assay [15] and in assay [16] was “inactive” throughout.

Regarding `C=C(C)C(=O)OCCC[Si](Cl)(Cl)Cl`, the Potency entry (in assay [17]; in [4]; in assay [8]; with Aromatase (Homo sapiens); in assay [9]; in assay [10]) was “inactive” in each case. In addition, the Potency result in assay [18], in assay [11], in [12], in assay [13], in [14] and in assay [15] was “inactive” in each case. Further, the Potency entry in assay [16] and in [19] was “inactive” in each case.

For the molecule `c1ccc(Sc2ccccc2)cc1`, the Potency entry in assay [1], in [2], in assay [3], in assay [4], in assay [5] and in assay [6] was “inactive” each time. In addition, the Potency entry (in assay [7]; in assay [8]; in the assay with Aromatase (Homo sapiens); in [9]; in assay [10]; in [18]) was “inactive” in each case. In addition, the Potency result in assay [11], in assay [12], in assay [13], in assay [14] and in assay [15] was “inactive” each time.

Turning to `CC(CN(C)C)CN1c2ccccc2CCc2ccccc21` (stereo unspecified), in [1], the Potency was 11.4 µM (active). Moreover, the Potency entry in assay [2], in assay [3], in assay [4], in [5], in assay [6] and in assay [7] was “inactive” in each case. Moreover, the Potency result in assay [10], in assay [18], in assay [14], in assay [15], in assay [16] and in assay [19] was “inactive” each time.

Turning to `CN(C)CCOC(c1ccccc1)c1ccccc1` (tested in a mixture with another compound), the Potency was 61.6 µM (active) in assay [1] and 49.3 µM (active) in [4]. In addition, the Potency entry in assay [2], in assay [3], in assay [5], in [6], in [7] and in assay [18] was “inactive” each time. For the same molecule, the Potency result in [13], in assay [14], in [15] and in assay [16] was “inactive” throughout.

With `[O]=[Zr]`, the Potency result (in assay [17]; in assay [2]; in [4]; in assay [8]; with Aromatase (Homo sapiens); in [9]) was “inactive” throughout. Further, the Potency entry in assay [10], in [18], in assay [11], in assay [13], in assay [15] and in assay [16] was “inactive” throughout.

Consider `CC1CCCNC1` (stereo unspecified), for which the Potency result in [1], in assay [2], in assay [3], in assay [4], in assay [5] and in [6] was “inactive” each time. Besides, the Potency entry (in [7]; in [8]; with Aromatase (Homo sapiens); in assay [9]; in assay [10]; in assay [18]) was “inactive” throughout. In addition, the Potency result in [11], in [12], in assay [13], in assay [14] and in assay [15] was “inactive” throughout.

Take `CC(C)(C)C1=CC(=O)C=C(C(C)(C)C)C1=O`: the Potency result in assay [17], in [2], in [3], in assay [5], in [6] and in assay [7] was “inactive” in each case. Moreover, the Potency result in assay [8], in assay [10] and in assay [18] was “inactive” throughout. The Potency with Aromatase (Homo sapiens) is 34.4 µM (active); in [9], 34.4 µM (active); in assay [13], 24.6 µM (active); in assay [15] it was 54.5 µM (active); in assay [16] it was 43.7 µM (active).

For the molecule `CCCCCCCC/C=C\CCCCCCCC(=O)OCCOC(=O)CCCCCCC/C=C\CCCCCCCC`, the Potency entry in assay [1], in assay [2], in assay [4], in assay [5], in assay [7] and in assay [8] was “inactive” in each case. In addition, the Potency entry (with Aromatase (Homo sapiens); in [9]; in assay [10]; in [18]; in assay [11]; in assay [13]) was “inactive” each time. In addition, the Potency result in assay [14], in assay [15], in assay [16] and in [19] was “inactive” in each case. Further, in [6], the Potency was 71.2 µM (active).

For `CN1CCN(C2Cc3ccccc3Sc3ccc(Cl)cc32)CC1` (stereo unspecified), the Potency in assay [17] is 9.44 µM (active); in assay [12] it was 29.8 µM (active); in assay [13], 29.8 µM (active); in assay [15], 29.8 µM (active). For the same molecule, the Potency result in assay [5], in assay [6], in assay [7], in [8] and in assay [10] was “inactive” throughout.

Consider `CC(=O)Nc1ccc(O)cc1`, for which the Potency result (in [17]; in assay [2]; in [4]; in [8]; with Aromatase (Homo sapiens); in assay [9]) was “inactive” in each case. The Potency result in [10], in assay [18], in assay [13] and in assay [16] was “inactive” throughout.

For `COc1cc(C=C2CCC/C(=C\c3ccc(O)c(OC)c3)C2=O)ccc1O`, the Potency in assay [17] was 7.5 µM (active); in assay [3], 15.1 µM [inconclusive] (active); in the assay with Aromatase (Homo sapiens), 21.1 µM (active); in [9] it was 21.1 µM (active); in assay [18] it was 23.7 µM (active); in [13], 21.1 µM (active). Besides, the Potency in assay [15] is 26.6 µM (active). Besides, the Potency entry in assay [5], in assay [7] and in assay [10] was “inactive” throughout.

With `CC(C)(C)CC(C)(C)c1ccccc1O`, the Potency in assay [17] was 19.4 µM (active); in assay [4], 49.2 µM (active); in assay [5], 22 µM [inconclusive] (active); in assay [6], 1.38 µM (active); with Aromatase (Homo sapiens), 48.8 µM (active); in assay [9] it was 48.8 µM (active). The results for the Potency in [13], in [15] and in assay [16] were 43.9 µM (active), 61.4 µM (active) and 55.2 µM (active), respectively. The Potency entry in [10] and in assay [18] was “inactive” throughout.

With `Cc1ccc(N)cc1O`, the Potency result in assay [1], in [2], in assay [3], in [5], in [6] and in [7] was “inactive” each time. The Potency result in [8], in assay [13], in assay [15] and in assay [19] was “inactive” in each case. Also, the Potency in assay [10] was 15.7 µM (active); in assay [18], 61.1 µM (active); in [12] it was 49 µM (active).

Consider `CC=O`, for which the Potency in assay [17] was 2.86 µM (active); in [4], 57.5 µM (active); in assay [7] it was 1.61 µM (active); in [8] it was 32 µM (active); in the assay with Aromatase (Homo sapiens) it was 5.08 µM (active); in assay [9], 36 µM (active). Besides, the Potency is 25.7 µM (active) in assay [13], 32 µM (active) in assay [15] and 22.9 µM (active) in assay [16]. Further, the Potency entry in [10] is “inactive”.

(Values after PubChem BioAssay (Tox21).)
